Only a selection was taken, and hits are over-represented in it overall.
MgrA-DNA mod: S. aureus MgrA activity modulators, primary screen, biochemical, S. aureus Newman, fluorescence polarization; hit rate 0.13% among 84,000; MgrA-DNA binding; inhibition, % (no concentration beside the values); AID 602314, 2012; in the data active = inhibition above about 30%, passing the limit was not always enough;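 note: higher means less MgrA bound to DNA so lower polarization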
Hits are given with their value; - = inactive; + = active, no number.

SMILES | MgrA-DNA mod
Cc1ccc(OS(=O)(=O)c2ccc(Cl)cc2)c([N+](=O)[O-])n1 | -
COC(=O)C1=C(C)N2[C@@H](C=C1)[C@@](C#N)(C(N)=O)[C@@H](c1ccccc1)[C@@H]2C(=O)OC | 60
CC1=C(C#N)C(c2sc3ccccc3c2Cl)C(C#N)=C(C)N1 | -
N#Cc1c(-c2ccccc2)cc(-c2ccco2)c(C#N)c1N | -
CCSc1ccc2c3c(cccc13)C(=O)N(NCCO)C2=O | -
Cc1cccc(N2C(=O)c3cccc4c(N5CCNCC5)ccc(c34)C2=O)c1 | -
CCOc1cc(CNC(CC)CO)c(Br)cc1OCC(N)=O (stereo unspecified) | -
COc1cccc(/C=C2\C(=O)NC(=O)N(c3cccc(OC)c3)C2=O)c1 | -
COc1ccc(CNC(=O)C2CC(=O)N(C(C)(C)C)C2)cc1 (stereo unspecified) | -
Cc1cc(C)c(C#N)c(Sc2ccccn2)n1 | -
Cn1c(N)c(C(=O)NC2CCCCC2)c2nc3ccccc3nc21 | -
COc1cc(-c2n[nH]c(=S)n2C)cc(OC)c1OC | -
COc1ccc(C(O)CCC(=O)O)cc1 (stereo unspecified) | -
O=C(O)c1cc2c3c(c1)C1C=CCC1C(c1ccccc1)N3CC1CC=CC21 (stereo unspecified) | -
Cc1ccc2c(c1)c(C)cc(=O)n2CCC(=O)O | -
Cc1ccc(F)c2ncc3c(=O)n(-c4ccccc4Cl)[nH]c3c12 | -
COC(=O)C1=C(C)N(c2ccc(N(C)C)cc2)C(C)=C(C(=O)OC)C1c1ccccc1 | -
O=C1C=C(C(F)(F)F)c2ccc(NC3CCCCC3)c3cccc1c23 | 56
O=C(O)CCCC(=O)N1CCN(c2ccccn2)CC1 | -
CC1CCCCN1S(=O)(=O)c1ccc(NC(=O)C2COc3ccccc3O2)cc1 (stereo unspecified) | -
O=C(CSc1nnc(-c2ccoc2)c(-c2ccoc2)n1)c1ccc(-c2ccccc2)cc1 | 71.1
N#Cc1c(-c2ccco2)cc(-c2ccccc2)[nH]c1=O | -
COc1ccc(CCN2CN=C(NC#N)NC2)cc1OC | -
COc1cccc2c1C(=O)c1c(O)c3c(c(O)c1C2=O)C[C@@](O)(C(C)=O)C[C@@H]3OC1CC(N)C(O)C(C)O1 (stereo partly specified) | +
CCN(CC)Cc1cc(O)c(CN(CC)CC)cc1O | 60
SMILES | MgrA-DNA mod
O=C(O)c1cc2c3c(c1)C1C=CCC1C(c1ccccc1F)N3CC1CC=CC21 (stereo unspecified) | 74
CCOC(=O)C1=C(C)N=c2s/c(=C/c3ccccc3OC(C)=O)c(=O)n2C1c1ccc(OC)c(OC)c1 (stereo unspecified) | -
COC(=O)NC(=C(Cl)Cl)c1ccc(C)c(F)c1 | -
CN1C(=O)CN(C2CCCCC2)C(=O)c2ccccc21 | -
COc1ccc(-n2nnnc2SCC(=O)N2CCCCC2C)cc1 (stereo unspecified) | -
CCOC(=O)c1c(NC(=O)c2cc3cc(Br)ccc3oc2=O)sc2c1CCC2 | -
Cc1nc2ccccn2c1-c1ccnn1C(=O)c1ccc(Cl)cc1 | -
CCCN1CC=C2C(C1)C(c1ccc(C(=O)OC)cc1)C(C#N)=C(N)C2(C#N)C#N (stereo unspecified) | -
O=C(/C=C/c1ccccc1)/C=C/c1ccco1 | -
CCOC(=O)C1CCN(C(=O)c2ccccc2F)CC1 | -
Cc1nc(C)c(-c2ccn(C(=O)C(C)(C)C)n2)s1 | -
COc1ccc(S(=O)(=O)Nc2ccccc2-c2nnc(-c3ccc(Cl)cc3)o2)cc1OC | -
CCOC(=O)CCc1c(CC(=O)OCC)c[nH]c1/C=N/O | 61
Nc1ccc(N2CCCC2)cc1 | 57
Cc1cc(N)c2ccccc2[n+]1CCCCCCCCCC[n+]1c(C)cc(N)c2ccccc21 | 55.1
CCCc1oc(C(=O)O)cc1CN(CC)CC | -
Cc1nc2ccccn2c1-c1ccnn1C(=O)c1ccno1 | 41
CCOC(=O)CCc1n[nH]c(=O)[nH]c1=O | -
O=C(Nc1ccccc1Cl)c1ccc2c(c1)C(=O)N(Cc1ccco1)C2=O | -
CCc1c(C)sc(NC(=O)CN2CCN(c3ncccn3)CC2)c1C(=O)OC | -
N#C/C(=C\c1ccc(/C=C(\C#N)S(=O)(=O)c2ccccc2)cc1)S(=O)(=O)c1ccccc1 | -
COc1ccc(Cl)cc1NC(=O)NCCSCc1ccco1 | -
CC(=O)c1cc2cc(Br)ccc2o1 | -
COC(=O)c1cc(C(=O)OC)c(C(=O)OC)cc1C(=O)OC | -
COc1ccc2c(c1)c1nc3cc4ccccc4cc3nc1n2Cc1ccccc1 | -
SMILES | MgrA-DNA mod
CCc1ccc(-c2nn(-c3ccccc3)cc2/C=C2\SC(=S)NC2=O)cc1 | -
O=C(NC1(C(=O)O)CC1)OCC1c2ccccc2-c2ccccc21 | -
COc1cccc2c1C(=O)c1c(O)c3c(c(O)c1C2=O)C[C@@](O)(C(=O)CO)C[C@@H]3O[C@H]1C[C@H](N)[C@H](O)[C@H](C)O1 | +
O=C(CSc1nnc(-c2ccoc2)c(-c2ccoc2)n1)c1ccc(N2CCCC2=O)cc1 | -
Cc1ccnc(NC(=O)c2ccc3c(c2)C(=O)N(Cc2ccco2)C3=O)c1 | 30
CCC(=O)Nc1ccc(C(=O)CSc2ncc(C#N)c(N)n2)cc1OC | -
Nc1ccc(N2CCCCC2)cc1 | -
